Compounds with a hit are over-represented: about 3.2% of the library has one in this group of screens.
TRb-SRC2 inh = qHTS for Inhibitors of the Interaction of Thyroid Hormone Receptor and Steroid Receptor Coregulator 2; Thyroid hormone receptor beta (Homo sapiens), P10828; Potency, µM (highest dose often 106 µM), usual class: inhibitors; 0.065% of 280,000 active; TRbeta-SRC2 peptide binding, fluorescence polarization; receptor liganded with 1 µM T3; AID 1469, 2008; also: nearly all actives have a fitted effect of over 50% in size
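Fluorescence polarization of 20 nM Texas Red SRC2 peptide (20-aa NR interaction domain) bound to 0.6 uM human TRb ligand-binding domain, with 1 uM T3, after 5 hr at ambient temperature; inhibition seen as decreased polarization.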
Tau ThT inhib = qHTS for Inhibitors of Tau Fibril Formation, Thioflavin T Binding | Microtubule-associated protein tau (Homo sapiens), P10636 | Potency, µM (top dose mostly 57.4 µM), most hits filed as inhibitors | AID 1460, 2008 | 2.1% of 270,000 active | recombinant tau K18 P301L, heparin-induced fibrillization, ThT fluorescence; also: nearly all actives have a fitted effect of over 55% in size
Target sequence (P10636 561-689 P618L limits assumed): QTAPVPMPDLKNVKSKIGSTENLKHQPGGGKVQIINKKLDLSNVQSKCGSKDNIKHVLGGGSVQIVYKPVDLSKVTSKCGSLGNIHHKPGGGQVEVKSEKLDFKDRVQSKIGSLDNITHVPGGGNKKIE
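Heparin-induced fibrillization of the P301L-mutant K18 repeat-domain fragment of human tau was followed by ThT binding in quantitative high-throughput format.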
Tau fluor cs = Counterscreen qHTS for Inhibitors of Tau Fibril Formation, Fluorescence Polarization. Potency, µM (doses to about 57.7 µM). tau K18 P301L (four-repeat tau fragment) Alexa594 fluorescence, heparin fibrillization. 0.93% of 280,000 active. AID 1463, 2008; also: nearly all actives have a fitted effect of over 55% in size
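Human K18 P301L tau (15 uM unlabeled plus 0.24 uM Alexa 594-labeled, final) in 100 mM sodium acetate pH 7 was mixed with compound and 20 uM heparin and incubated 6 hr at 37 C.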
RGS12 GoLoco inh = qHTS Assay for Inhibitors of RGS12 GoLoco Motif Activity (Red Fluorophore); 0.44% of 230,000 active; Guanine nucleotide-binding protein G(i) subunit alpha-1 (Homo sapiens), P63096; Potency, µM (top dose mostly 61.6 µM), usual class: inhibitors; Gai1:RGS12 GoLoco peptide FP, rhodamine, 10 min; active = well fitted inhibition curve with a large enough effect, not every such curve was filed as active; inactive = no such curve, though single readings can be large or run the other way; also: nearly all actives have a fitted effect of over 30% in size
Target sequence (P63096 whole entry, looked up): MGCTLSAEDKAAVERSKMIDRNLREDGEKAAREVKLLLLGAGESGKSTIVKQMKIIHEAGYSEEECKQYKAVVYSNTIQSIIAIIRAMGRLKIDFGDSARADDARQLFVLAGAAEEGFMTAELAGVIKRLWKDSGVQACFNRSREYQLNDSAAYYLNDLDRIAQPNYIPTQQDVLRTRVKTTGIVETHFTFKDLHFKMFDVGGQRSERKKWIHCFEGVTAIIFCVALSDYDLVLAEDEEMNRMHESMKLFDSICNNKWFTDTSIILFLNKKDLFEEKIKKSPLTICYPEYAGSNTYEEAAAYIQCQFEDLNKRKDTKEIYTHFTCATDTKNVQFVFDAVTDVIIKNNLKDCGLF
TexasRed fluor = Total Fluorescence Counterscreen for Inhibitors of the Interaction of Thyroid Hormone Receptor and Steroid Receptor Coregulator 2; TRb/SRC2 Texas Red total fluorescence interference; Potency, µM (highest dose often 106 µM); 0.29% of 280,000 active; AID 1479, 2009; active = well fitted curve in either direction with a large enough effect; inconclusive = small, poorly fitted or top-dose-only effect
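Flags fluorescent or light-absorbing compounds by total fluorescence, S + 2P, at 555 nm excitation and 632 nm emission. Mixture: 20 nM Texas Red SRC2 peptide, 0.6 uM human TRb LBD, 1 uM T3, 5% DMSO; compound exposure 5 h at ambient temperature.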
Tau FP inhib = qHTS for Inhibitors of Tau Fibril Formation, Fluorescence Polarization; AID 1468, 2008; 0.39% of 280,000 active; Potency, µM (doses to about 57.7 µM), hits mostly inhibitors; Microtubule-associated protein tau (Homo sapiens), P10636; K18 P301L tau heparin fibrillization, Alexa594 FP, 6 h; also: nearly all actives have a fitted effect of over 55% in size
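FP of Alexa 594-tau after heparin (20 uM) induction. Substrate: human K18 P301L, 15 uM unlabeled, 0.24 uM labeled. Buffer 100 mM sodium acetate pH 7. 6 hr, 37 C.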
A number is an active result; i = inactive; ? = inconclusive; nt = no result given; ! = a repeat was not active; [ ] = another dose, or the depositor's remark. Unless noted, calls follow the shape of the dose curve; as a rule, active = well fitted curve in the direction sought with a large enough effect; inconclusive = small, poorly fitted or top-dose-only effect, or another doubt; inactive = no such curve, though single readings can be large; an effect the other way counts as inactive or inconclusive.

SMILES	TRb-SRC2 inh	Tau ThT inhib	Tau fluor cs	RGS12 GoLoco inh	TexasRed fluor	Tau FP inhib
COC(=O)c1ccc([C@H]2Nc3ccc(S(=O)(=O)Nc4ccc(C)cc4)cc3[C@H]3C=CC[C@H]32)cc1	i	?	?	nt	i	i
Cc1nn(CCc2nc(-c3ccco3)cs2)c2[nH]c(=O)cc(C(F)(F)F)c12	i	25µM	i	i	i	?
O=C(Nc1ccc([N+](=O)[O-])cc1)Nc1ccc(N2CCOCC2)c2nonc12	?	0.89µM	?	i	i	i
CN(C)CCOC(=O)[C@@H](c1ccccc1)C1(O)CCCC1	i	nt	nt	i	i	nt
COCc1cc(/C=N\NC(=O)COc2ccccc2)ccc1OC	i	i	i	i	i	i
CCCCCC(=O)Nc1nc(C)c(-c2csc(Nc3ccccc3OCC)n2)s1	i	?	?	i	i	i
COc1ccc(-c2nc3sc(CCNC(=O)Cc4ccccc4)c(C)n3n2)cc1	i	i	i	nt	i	i
CC(C)(C)c1ccc2c(c1)C(=O)c1ccccc1C2=O	i	i	i	nt	i	i
CCn1c(=O)cc(SCC(=O)NCCc2cc(OC)ccc2OC)c2ccccc21	i	i	i	nt	i	i
Cn1nnnc1SCC(=O)N1CCN(C(=O)c2ccco2)CC1	i	i	i	i	i	i
O=C(O)c1cccc(Cn2c(Cl)c(/C=N/NC(=O)c3ccccc3)sc2=O)c1	i	i	i	i	i	i
COc1ccccc1Nc1nc(-c2sc(NC(=O)c3ccc([N+](=O)[O-])cc3)nc2C)cs1	i	3.5µM	10µM[quencher]	i	i	?
O=C(CSc1nc2ccccc2nc1Cc1ccc(Cl)cc1)N1CCN(c2ccccc2F)CC1	i	i	i	nt	i	i
O=[N+]([O-])c1ccc(Nc2ccc3ccccc3c2)nc1	i	1.3µM	?	i	i	i
CC1CCCC/C1=N\NC(=S)NCCc1ccccc1 (configuration not stated)	i	?	i	i	i	i
Cc1ccc(C)c2[nH]c(=O)c(C(c3nnnn3Cc3ccccc3)N3CCc4ccccc4C3)cc12 (configuration not stated)	i	22µM	i	i	i	?
CCN(CC)S(=O)(=O)c1nnc(NC(=O)COc2cccc(C)c2)s1	i	?	i	nt	3.16µM[quencher]	i
C[C@H]1COC(=O)[C@H]2CCCN2C(=O)[C@@H](C)COC(=O)[C@H]2CCCN2C1=O	i[11.2 µM]	i[11.5 µM]	i[11.6 µM]	nt	i[11.2 µM]	i[11.6 µM]
COC(=O)c1ccc2c(c1)C(C)(C)C(/C=C/c1ccccc1O)=[N+]2C	20µM	10µM	25.1µM[fluorescent]	i	20µM[fluorescent]	?
Cc1[nH][nH]c(=O)c1C(c1ccc(-c2ccc(F)cc2)o1)c1c(C)[nH][nH]c1=O	?	7.9µM	i	i	i	?
CC1CCN(c2ccc(/C=N\Nc3nncn3N)cc2[N+](=O)[O-])CC1	i	10µM	i	i	i	i
O=C(NN1C(=O)/C(=C\c2ccc(O)c([N+](=O)[O-])c2)SC1=S)c1ccccc1Cl	i	3.16µM	?	i	i	i
O=C(Cn1cc(/C=N/NC(=O)c2ccccc2Br)c2ccccc21)Nc1ccc(F)cc1	i	i	15.8µM[quencher]	i	i	i
O=C1Nc2ccc(F)cc2C12Nc1ccccc1-c1nnc(SCc3ccccc3)nc1O2 (configuration not stated)	i	?	?	i	i	?
Cc1cc(C)n(CCc2nc(-c3cccs3)cs2)n1	i	i	i	i	i	i
SMILES	TRb-SRC2 inh	Tau ThT inhib	Tau fluor cs	RGS12 GoLoco inh	TexasRed fluor	Tau FP inhib
c1ccc(-n2nnnc2CN2CCOCC2)cc1	i	i	i	i	1585µM[quencher]	i
Cc1ccc(N=Nc2ccc(C)cc2NC(=O)Nc2ccccc2F)cc1	i	1.26µM	?	i	i	i
COc1ccccc1NC(=O)Nc1ccc(-n2ccc(C(F)(F)F)n2)cc1	i	?	14µM[quencher]	i	i	?
COc1ccc(Cl)cc1NC(=O)c1c(NCc2ccc(C)o2)sc2c1CCC(C)C2 (configuration not stated)	i	i	i	nt	i	i
Nc1nnc(-c2ccco2)s1	i	i	i	i	i	i
CCCc1cc(C(=O)Cc2ccc(C(=O)OCC)o2)c(O)cc1O	i	?	?	i	i	i
Cc1ccsc1/C=C1/C(=O)NN(c2ccccc2)C1=O	i	?	i	i	i	i

Screening results as filed in PubChem.
